From PubChem BioAssay (NCATS) come the findings set out here.

Records with an inconclusive call do not appear. A number with no mark means an inactive call. The source made the active and inactive calls. The call rests on the fitted dose curve; in most records, active means well fitted cell-killing curve with a large enough effect; inconclusive means small, poorly fitted or top-dose-only effect, or effect the other way; inactive means no such curve, though single readings can be large or run the other way.
Potency means the concentration at half of the fitted maximal effect.

The test in a line: Quantitative High-Throughput drug screen in 47 multiple myeloma cell lines against the NCATS MIPE library collection: KMS11_JCRBsus cell viability assay (AID 1919873). Further: nearly all actives have a fitted effect of over 50% in size. Particulars: KMS11 myeloma viability, CellTiter-Glo ATP luminescence, 48 h; series mostly up to 45.8 µM; viability (% of control): at the top concentration. From the text:
PI: Beverly A. Mock Ph.D.
Laboratory of Cancer Biology and Genetics,
Center for Cancer Research, National Cancer Institute,
National Institute of Health, Bethesda, Maryland
Drug resistance and disease progression are common in multiple myeloma (MM) patients, underscoring the need for new therapeutic combinations. […] We hypothesized that effective combinations would reduce MYC expression and enhance p16 activity. […] These preclinical data identify potentially useful drug combinations for evaluation in drug-resistant MM and reveal potential mechanisms of combined drug sensitivity.
Described herein is the primary MIPE qHTS used to cherrypick compounds. Validated compounds were then further tested for potential synergistic activiy.
[1] Peat TJ, Gaikwad SM, Dubois W, Gyabaah-Kessie N, Zhang S, Gorjifard S, Phyo Z, Andres M, Hughitt VK, Simpson RM, Miller MA, Girvin AT, Taylor A, Williams D, D'Antonio N, Zhang Y, Rajagopalan A, Flietner E, Wilson K, Zhang X, Shinn P, Klumpp-Thomas C, McKnight C, Itkin Z, Chen L, Kazandijian D, Zhang J, Michalowski AM, Simmons JK, Keats J, Thomas CJ, Mock BA. Drug combinations identified by high-throughput screening promote cell cycle transition and upregulate Smad pathways in myeloma. Cancer Lett. 2023 Aug 1;568:216284. doi: 10.1016/j.canlet.2023.216284. Epub 2023 Jun 24. PMID: 37356470; PMCID: PMC10408729.
SEQUENCE No. (e.g., 1, 2, 3, etc.); […] (e.g., Cells, Incubation, Reagent, etc.); VALUE and DESCRIPTION.
1; Cells; 5 uL; white, solid bottom 1536-well Greiner assay plate.
2; Compounds; 23 nL; Kalypsis pin tool (Wako USA) equipped with a 1536-well pin head to transfer to the assay plates.
3; Incubation; 48 hours; 37C incubation.
4; Reagent;5uL; CellTiter Glo (Promega).
5; Detector; 425V; Luminescence; Viewlux PerkinElmer.
NOTES (numbers refer to Sequence numbers above)
1. The cell-based screening methods employed in this study were like those previously published. Briefly, the corresponding myeloma cell lines were screened in 1,536-well plates with 500 cells, 5-uL per well for inhibition of cell viability (assessed by measuring ATP levels with CellTiterGlo).
2. NCATS MIPE 4.0 library of approved and investigational drugs were added using the Kalypsis pin tool. Wells treated with DMSO only for 100% viability and media only for 0% viability were used as controls.
3. The assay plates were covered and incubated for 48 hours in a 37C, 5% CO2 incubator with controlled humidity.
4. After 48 hours, CellTilter-GloTM luminescent substrate mix (Promega) reagent was added to the assay plate and plates we incubated for 5 min at room temperature.
5. Signal was measured as median relative luminescence units on a ViewLux (PerkinElmer) multiplate reader.
[1] Heske CM, Davis MI, Baumgart JT, Wilson K, Gormally MV, Chen L, Zhang X, Ceribelli M, Duveau DY, Guha R, Ferrer M, Arnaldez FI, Ji J, Tran HL, Zhang Y, Mendoza A, Helman LJ, Thomas CJ. Matrix Screen Identifies Synergistic Combination of PARP Inhibitors and Nicotinamide Phosphoribosyltransferase (NAMPT) Inhibitors in Ewing Sarcoma. Clin Cancer Res. 2017 Dec 1;23(23):7301-7311. doi: 10.1158/1078-0432.CCR-17-1121. Epub 2017 Sep 12. PMID: 28899971; PMCID: PMC6636827.
On to `FC(F)(F)c1ccc(C=Cc2nc(COc3ccc(CCCCn4ccnn4)cc3)co2)cc1`, for which the Potency is 0.0235 µM (active). Take `COc1cc(C=CC(=O)O)ccc1O`: the “viability (% of control)” value is 132%. For `CC[C@H](NC(=O)[C@H](C)NC)C(=O)N1C[C@@H](O)C[C@H]1Cc1c(-c2[nH]c3cc(F)ccc3c2C[C@H]2C[C@H](O)CN2C(=O)[C@H](CC)NC(=O)[C@H](C)NC)[nH]c2cc(F)ccc12`, the “viability (% of control)” value was 121%. The same measure, in the same setting: under `O=C(O)C1=CO[C@@H](O[C@@H]2O[C@H](CO)[C@H](O)[C@H](O)[C@H]2O)[C@@H]2C(CO)=CC[C@H]12` stands 104%.

Consider `Cc1cccc2c1CC[C@H](CN1CCC(c3c(Cl)cccc3Cl)CC1)C[C@@H]2O`, for which the Potency is 14.8 µM (active). As for `CC(=O)OCC(=O)[C@@]12OC(C)(C)O[C@H]1C[C@H]1[C@@H]3C[C@H](F)C4=CC(=O)C=C[C@]4(C)[C@@]3(F)[C@@H](O)C[C@@]12C`, the Potency was 0.0166 µM (active). In the case of `CN1CCN(c2ncc(-c3cc(Cl)cc(Cl)c3Cl)c(N)n2)CC1`, the “viability (% of control)” value is 98.5%. For the compound `CNC1CCC(N(Cc2cccc(-c3ccncc3)c2)C(=O)c2sc3ccccc3c2Cl)CC1` (stereo not given), the Potency was 8.33 µM (active).

With `O=c1cc(-c2ccc(O)c(O)c2)oc2cc(O)cc(O)c12`, the “viability (% of control)” value was 89.6%. Take `COc1ccc(-c2oc3c(CC=C(C)C)c(O)cc(O)c3c(=O)c2O)cc1`: the “viability (% of control)” value is 105%. Same read-out and setting: under `CCC=CC[C@H]1C(=O)CC[C@@H]1CC(=O)OC` stands 101%. As to `Cc1ccc(NC(=O)c2cccc(N(C)C)c2)cc1NC(=O)c1ccc(O)cc1`, the Potency was 4.18 µM (active). On to `Cc1ccccc1C(=O)c1ccc(Nc2ccc(Br)cc2N)cc1Cl`, for which the Potency was 18.7 µM (active). As for `CC[C@@H]([C@H](C)O)n1ncn(-c2ccc(N3CCN(c4ccc(OCC5CO[C@@](Cn6cncn6)(c6ccc(F)cc6F)C5)cc4)CC3)cc2)c1=O` (stereo not given in full), the Potency was 11.8 µM (active). As to `CCC[C@H](N[C@@H](C)C(=O)N1[C@@H]2CCCC[C@H]2C[C@H]1C(=O)O)C(=O)OCC`, the “viability (% of control)” value is 91.6%.

For `CC1(C)OC2CC3C4CC(F)C5=CC(=O)C=CC5(C)C4C(O)CC3(C)[C@]2(C(=O)CO)O1` (stereo not given in full), the Potency is 0.0264 µM (active). Still for that read-out and setting: under `CCNC(=O)c1noc(-c2cc(C(C)C)c(O)cc2O)c1-c1ccc(CN2CCOCC2)cc1` stands 0.0235 µM (active). Turning to `O=C(O)CCC=CCC[C@@H]1[C@H](N2CCCCC2)[C@@H](O)C[C@@H]1OCc1ccc(-c2ccccc2)cc1`, the “viability (% of control)” value is 83.5%. In the case of `CC(C)=CCCC(C)=CCCC(C)=CCCC(C)=CCCC(C)=CCCC(C)=CCCC(C)=CCCC(C)=CCCC(C)=CCO`, the “viability (% of control)” value was 81.9%. For the compound `Nc1ncnc2c1c(-c1cccc(OCc3ccccc3)c1)cn2C1CC(CN2CCC2)C1` (stereo not given), the Potency was 2.96 µM (active).

In the case of `CCc1cccc(CC)c1NC(=O)N1Cc2[nH]nc(NC(=O)c3ccc(N4CCN(C)CC4)cc3)c2C1`, the Potency is 1.05 µM (active).

`CN(C)N=Nc1nc[nH]c1C(N)=O`: the “viability (% of control)” value is 98%.

Turning to `Cc1ccc(S(=O)(=O)OCC(=O)Nc2ccc(C(=O)O)c(O)c2)cc1`, the “viability (% of control)” value is 89.4%. Turning to `N#CC1(c2cccc(C(=O)Nc3cc(Oc4ccc5nc(NC(=O)C6CC6)sc5n4)ccc3F)c2Cl)CC1`, the Potency was 0.132 µM (active). As to `O=C(O)C1=NC(C(=O)O)CC(C=CN2c3cc(O)c(OC4OC(CO)C(O)C(O)C4O)cc3CC2C(=O)O)=C1` (stereo not given), the “viability (% of control)” value is 108%. Take `CCOC(=O)c1c(CSc2ccccc2)n(C)c2cc(Br)c(O)c(CN(C)C)c12`: the Potency is 18.7 µM (active). As to `CO[C@H]1O[C@@H]2O[C@@]3(C)CC[C@@H]4[C@@H](C)CC[C@@H]([C@H]1C)[C@@]24OO3`, the “viability (% of control)” value was 89.3%. Take `CC(C)CNc1ccnc(NCc2csc(-c3ccccc3)n2)n1`: the Potency was 13.2 µM (active). For `CN[C@H]1[C@@H](O[C@@H]2[C@H](O[C@@H]3[C@@H](O)[C@@H](O)[C@@H](N=C(N)N)[C@@H](O)[C@@H]3N=C(N)N)O[C@H](C)[C@@]2(O)C=O)O[C@@H](CO)[C@@H](O)[C@H]1O`, the “viability (% of control)” value was 119% [at 15.3 µM]. For `COc1ccc(-c2cc(=O)c3c(O)cc(O[C@@H]4O[C@H](CO[C@@H]5O[C@@H](C)[C@H](O)[C@@H](O)[C@@H]5O)[C@@H](O)[C@H](O)[C@@H]4O)cc3o2)cc1O`, the “viability (% of control)” value is 105%.

As to `COC1CCC(C(=O)c2ccc3nc4c(cc3c2)CCCO4)CC1` (stereo not given), the Potency was 20.9 µM (active). Consider `N=C1SC(=Cc2ccc(-c3ccc4c(c3)C(=O)NC4=O)o2)C(=O)N1c1ccc(Br)cc1`, for which the “viability (% of control)” value is 95.6%. `Oc1ccc(C=Cc2cc(O)cc(O)c2)cc1`: the Potency is 16.6 µM (active).

In the case of `Cc1cccc(Nc2nc(N[C@@H]3CCCC[C@H]3N)ncc2C(N)=O)c1`, the Potency is 26.4 µM (active). Same read-out and setting: for `CN1CCc2c(n(Cc3ccc(C(=O)NO)cc3)c3ccccc23)C1` the value was 18.7 µM (active); for `Cc1ccccc1-n1c(Cn2nc(-c3cccc(O)c3)c3c(N)ncnc32)nc2cccc(C)c2c1=O`, 6.62 µM (active). Take `N[C@@H](CC(=O)N1CCn2c(nnc2C(F)(F)F)C1)Cc1cc(F)c(F)cc1F`: the “viability (% of control)” value is 99%. Regarding `COc1ccc2nc3cc(Cl)ccc3c(Nc3cc(CN4CCCC4)c(O)c(CN4CCCC4)c3)c2n1`, the Potency is 16.6 µM (active). Take `O=C1CCCC(=O)C1C(=O)c1ccc(C(F)(F)F)cc1[N+](=O)[O-]`: the “viability (% of control)” value is 110%. For the compound `CN(C)CCOc1ccc(-c2nc(-c3ccc4c(c3)CCC4=NO)c(-c3ccncc3)[nH]2)cc1`, the Potency was 11.8 µM (active).
